23 molecules from PubChem BioAssay (Tox21) can be followed below.

Active and inactive are the calls of the source. Calls come from the whole dose curve; as a rule, active = well fitted curve in the direction sought with a large enough effect in the repeat runs; inconclusive = weak or mixed curves; inactive = flat fitted curve, though single readings scatter.

The test can be described thus: qHTS assay to test for compound auto fluorescence at 535 nm (green) in HEK293 cells (AID 720680). To be noted: green autofluorescence 485/535 nm; series mostly up to 91.3 µM. In general terms: In qHTS, concentration-response curves come from the screen itself.
In the case of `FC(F)(F)c1ccccc1`, the call was inactive. With `Cc1ccc([N+](=O)[O-])cc1Cl` the entry was “inactive”; with `NC(=O)Cc1cccc(C(=O)c2ccccc2)c1N`, “inactive”. To `CN(C)CC[C@@H](c1ccc(Cl)cc1)c1ccccn1` belongs “inactive”; to `COc1cc(C)ccc1C(C)C`, “inactive”. Consider `CCCCC(CC)COC(=O)COc1cc(Cl)c(Cl)cc1Cl` (stereo not drawn), for which the call was inactive. To `CCOc1ccc(NC(N)=O)cc1` belongs “inactive”.

Turning to `C1CCOC1`, the outcome was inactive. As for `C=C(C)C(=O)OCCOP(=O)(O)O`, the call was inactive. To `C=Cc1ccccc1` belongs “inactive”; to `CC/C=C\CCOC(=O)CCCCC`, “inactive”. With `CC1CN(c2ccccc2)NC1=O` (stereo not drawn) the entry was “inactive”; with `Cc1c(C(=O)NCCO)[n+](=O)c2ccccc2n1[O-]`, “inactive”; with `Cc1cc(S(=O)(=O)O)c(N)cc1Cl`, “inactive”.

For the molecule `NC1=NCC2c3ccccc3Cc3ccccc3N12` (stereo not drawn), the molecule was called inactive. With `CCc1nnc(NS(=O)(=O)c2ccc(N)cc2)s1` the entry was “inactive”; with `COc1ccc(Nc2ccc(OC)cc2)cc1`, “inactive”. With `O=C(O[C@@H](C(=O)O)[C@@H](OC(=O)c1ccccc1)C(=O)O)c1ccccc1` the entry was “inactive”; with `CCCCC(=O)O[C@]1(C(=O)CO)[C@H](C)C[C@H]2[C@@H]3CCC4=CC(=O)C=C[C@]4(C)[C@@]3(F)[C@@H](O)C[C@@]21C`, “inactive”. To `C[C@@H]1CN(c2c(F)c(N)c3c(=O)c(C(=O)O)cn(C4CC4)c3c2F)C[C@H](C)N1` belongs “inactive”; to `NNS(=O)(=O)c1ccc(Oc2ccc(S(=O)(=O)NN)cc2)cc1`, “inactive”; to `CCN(CC)C(=O)N(CC)CC`, “inactive”. Consider `Cc1ccsc1C(=CCCN1CCC[C@@H](C(=O)O)C1)c1sccc1C`, for which the molecule was called inactive.
